About 83,000 compounds went through this panel and 20% of them were active in at least one assay; those are over-represented in the sample as a whole.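 Compound tested at a single concentration for 48 hours in 96-well plates; a percent growth value below 10 was scored as active.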 Activity calls are given as the source filed them.
Key:
Assay in all cases: NCI-60 one-dose screen, 48 h (100 = growth as untreated, 0 = no growth, -100 = all killed)
Settings in all cases: 10 µM unless noted
EKVX NSCLC = system: EKVX NSCLC
SN12C renal = system: SN12C renal
TK-10 renal = system: TK-10 renal
ACHN renal = system: ACHN renal
CAKI-1 renal = system: CAKI-1 renal
A498 renal = system: A498 renal
CCRF-CEM leukemia = system: CCRF-CEM leukemia
MOLT-4 leukemia = system: MOLT-4 leukemia
UO-31 renal = system: UO-31 renal

Measured: growth

CC(C)(C)c1cnc(CSc2cnc(NC(=O)C3CCNCC3)s2)o1
active: TK-10 renal 5.16% | ACHN renal 9.41% | A498 renal -31.7% | CCRF-CEM leukemia 7.55% | MOLT-4 leukemia 0.905%
inactive: EKVX NSCLC 22.7% | SN12C renal 11.8% | CAKI-1 renal 16.5%

C=CCCCC(=O)CCC(=O)OCC1O[C@@H](O[C@@H]2C(O)[C@@H](OC(C)=O)C(C)O[C@H]2O[C@H](CC=C)CCCCC)C(O)[C@@H](OC(=O)/C(C)=C/C)[C@@H]1OC(=O)/C=C/c1ccccc1 (some centres not stated)
active: SN12C renal 3.86%
inactive: EKVX NSCLC 30.5% | UO-31 renal 24.5% | TK-10 renal 27% | ACHN renal 23.4% | A498 renal 52.5% | CCRF-CEM leukemia 29.2% | MOLT-4 leukemia 26.7%

O=C1C=CC2(NN=C(c3ccccc3)N2c2cccc(Cl)c2)C(Cl)=C1 (configuration not stated)
inactive: EKVX NSCLC 67.5% | SN12C renal 84.4% | UO-31 renal 51.5% | TK-10 renal 100% | ACHN renal 63.7% | A498 renal 83.4% | CCRF-CEM leukemia 41.6% | MOLT-4 leukemia 39.2%

O=C(c1ccc(F)c(F)c1Nc1ccc(I)cc1F)N1CC(O)([C@@H]2CCCCN2)C1
active: UO-31 renal -9.6% | A498 renal -71.2% | MOLT-4 leukemia 4.19%
inactive: EKVX NSCLC 24.4% | SN12C renal 34% | TK-10 renal 11.6% | ACHN renal 18.2% | CCRF-CEM leukemia 39.7%

O=C(O)c1ccc2c(c1)nc(Nc1cccc(Cl)c1)c1ccncc12
inactive: EKVX NSCLC 19.6% | SN12C renal 12.5%
active: UO-31 renal -14% | TK-10 renal 0.456% | ACHN renal -0.277% | A498 renal -49.9% | CCRF-CEM leukemia 3.22% | MOLT-4 leukemia -6.15%

Cc1ccc(F)c(NC(=O)Nc2ccc(-c3cccc4[nH]nc(N)c34)cc2)c1
inactive: EKVX NSCLC 21.9% | SN12C renal 24.9% | UO-31 renal 17.6% | ACHN renal 15.4% | A498 renal 30.1% | CCRF-CEM leukemia 11.4% | MOLT-4 leukemia 15.5%
active: TK-10 renal 2.19%

COc1cc2cc(NCc3ccc(Cl)cc3)nc(C)c2cc1OC
inactive: SN12C renal 42% | UO-31 renal 41.4% | TK-10 renal 44.9% | ACHN renal 54.8% | CAKI-1 renal 59.8% | A498 renal 26% | CCRF-CEM leukemia 27.9% | MOLT-4 leukemia 27.6%

O=C(Nc1nc2cccc(-c3ccc(CN4CCS(=O)(=O)CC4)cc3)n2n1)C1CC1
inactive: EKVX NSCLC 106% | SN12C renal 76.8% | TK-10 renal 66.3% | ACHN renal 93.6% | CAKI-1 renal 88.4% | A498 renal 60.8% | CCRF-CEM leukemia 30.9% | MOLT-4 leukemia 41%

Cc1nc(Nc2n[nH]c3c2CN(C(=O)N[C@H](CN(C)C)c2ccccc2)C3(C)C)c2sccc2n1
inactive: EKVX NSCLC 12.9%
active: SN12C renal -6.2% | TK-10 renal -30.1% | ACHN renal 3.72% | CAKI-1 renal -5.88% | A498 renal -72.9% | CCRF-CEM leukemia 1.05% | MOLT-4 leukemia -0.869%

CS(=O)(=O)N1CCN(Cc2cc3nc(-c4cccc5[nH]ncc45)nc(N4CCOCC4)c3s2)CC1
active: UO-31 renal -14.7% | TK-10 renal 0.78% | ACHN renal 6.84% | CAKI-1 renal 7.35% | A498 renal -47.6%
inactive: SN12C renal 17.2% | CCRF-CEM leukemia 36.3% | MOLT-4 leukemia 12.3%

O=[N+]([O-])c1cc(Br)cc2c1[nH]c1ccc(Br)cc12
inactive: SN12C renal 82.7% | UO-31 renal 25.5% | TK-10 renal 52.8% | ACHN renal 32.9% | CAKI-1 renal 51.4% | A498 renal 76.2% | CCRF-CEM leukemia 65.2% | MOLT-4 leukemia 77.1%

CO[C@H]1C[C@@H]2CC[C@@H](C)[C@@](O)(O2)C(=O)C(=O)N2CCCC[C@H]2C(=O)O[C@H]([C@H](C)C[C@@H]2CC[C@@H](OCCO)[C@H](OC)C2)CC(=O)[C@H](C)/C=C(\C)[C@@H](O)[C@H](OC)C(=O)[C@H](C)C[C@H](C)\C=C/C=C/C=C/1C
inactive: SN12C renal 54.3% | UO-31 renal 16.6% | TK-10 renal 63.8% | ACHN renal 48.6% | CAKI-1 renal 47.6% | A498 renal 25.8% | CCRF-CEM leukemia 35% | MOLT-4 leukemia 33.3%

CN(C)C/C=C/C(=O)Nc1cc2c(Nc3ccc(F)c(Cl)c3)ncnc2cc1O[C@H]1CCOC1
active: SN12C renal 3.6% | TK-10 renal -10.4% | ACHN renal -84.9% | CAKI-1 renal 5.36% | A498 renal -40.4% | CCRF-CEM leukemia 6.13% | MOLT-4 leukemia -13.5%
inactive: UO-31 renal 12.2%

CS(=O)(=O)N1CCc2c(-c3cnc(N)nc3)nc(N3CCOCC3)nc21
inactive: EKVX NSCLC 10.2% | CCRF-CEM leukemia 22.2%
active: SN12C renal 8.6% | TK-10 renal -21.4% | ACHN renal 0.427% | CAKI-1 renal -8.15% | A498 renal -49.9% | MOLT-4 leukemia 9.81%

From PubChem BioAssay (NCI)
